High-throughput results deposited in PubChem BioAssay by National Center for Advancing Translational Sciences (NCATS).
BAZ2B block: inhibitors of human BAZ2B bromodomain | Q9UIF8 | AlphaScreen BAZ2B-H3K14Ac peptide displacement | Potency, µM (top dose mostly 114 µM), actives largely listed as inhibitors | 360,000 compounds, 4.4% hits | AID 504333; note: nearly all actives have a fitted effect of over 60% in size
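AlphaScreen displacement: compounds (up to 110uM) incubated 30 min at room temperature with a preformed 50 nM BAZ2B/50 nM biotinylated H3K14Ac peptide complex in PBS pH 7.4 with Tween-20. Donor and acceptor beads at 10 ug/mL final added, 20 min light-protected before reading.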
L3MBTL1 inh: blocks human L3MBTL1; AlphaScreen L3MBTL1–H3K9me1 peptide binding; Potency, µM (highest dose often 57.1 µM), actives largely listed as inhibitors; 230,000 compounds, 0.66% hits; note: nearly all actives have a fitted effect of over 60% in size
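AlphaScreen proximity signal between nickel-chelate acceptor and streptavidin donor beads (final 10 ug/mL) reports binding of 50 nM L3MBTL1 to 75 nM biotin-H3 K9me1 peptide; complex incubated with compounds 30 min at room temperature; cefsulodin titration as control.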
HP1b binding inh: inhibitors of HP1-beta chromodomain binding to methylated histone tails; P83916; AlphaScreen HP1-beta / biotin-H3K9me3 peptide binding; Potency, µM (series often up to 114 µM), actives largely listed as inhibitors; 390,000 compounds, 0.56% hits; AID 540317; note: nearly all actives have a fitted effect of over 70% in size
Target sequence (P83916 whole entry, looked up): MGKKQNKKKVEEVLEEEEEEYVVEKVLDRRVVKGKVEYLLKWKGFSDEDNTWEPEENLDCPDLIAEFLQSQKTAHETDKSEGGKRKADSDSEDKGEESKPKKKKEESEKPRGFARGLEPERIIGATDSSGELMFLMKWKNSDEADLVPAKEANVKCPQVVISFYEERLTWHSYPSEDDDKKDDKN
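HP1-beta protein (50 nM final) preincubated 30 min at room temperature with biotinylated H3(1-18)K9me3 peptide (50 nM) in PBS pH 7.4, 0.01% Tween-20, then compound added for 30 min. AlphaScreen streptavidin donor/nickel chelate acceptor beads (10 ug/mL final), 30 min dark, luminescence read.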
JMJD2A Tudor inh: inhibitors of human JMJD2A Tudor domain. AID 504339. AlphaScreen JMJD2A-Tudor / H3K4me3 peptide binding. 390,000 compounds, 4.4% hits. Potency, µM (highest dose often 114 µM), usual class: inhibitors. O75164; note: nearly all actives have a fitted effect of over 50% in size
G9a inh: blocks human histone lysine methyltransferase G9a; G9a H3K9 monomethylation, AlphaScreen, 2 h; Potency, µM (top dose mostly 102 µM), actives largely listed as inhibitors; 350,000 compounds, 8.8% hits; note: nearly all actives have a fitted effect of over 75% in size
Target sequence (Q96KQ7 913-1193 limits assumed): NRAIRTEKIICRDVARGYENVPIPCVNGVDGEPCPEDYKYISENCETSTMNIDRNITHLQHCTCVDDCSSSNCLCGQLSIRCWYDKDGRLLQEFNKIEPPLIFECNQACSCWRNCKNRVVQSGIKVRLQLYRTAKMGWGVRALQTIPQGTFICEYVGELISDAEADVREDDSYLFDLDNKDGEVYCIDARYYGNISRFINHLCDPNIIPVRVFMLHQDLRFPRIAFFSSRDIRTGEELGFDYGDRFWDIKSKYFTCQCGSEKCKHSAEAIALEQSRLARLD
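Quantitative HTS format: methyltransferase activity on a biotin-tagged H3K9 peptide is measured by AlphaScreen, using a rabbit anti-monomethyl-H3K9 antibody with streptavidin donor and anti-IgG acceptor beads. Final levels are 20 nM enzyme, 500 nM peptide, 20 uM SAM; 2 h RT.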
Hits are given with their value; i = inactive; ? = inconclusive; nt = no result shown; ! = not active in a repeat; [ ] = dose if it differs, or a comment. Shown are actives, neighbours in structure and some others; about 11% of the full set was active somewhere. Calls come from the whole dose curve; as a rule, active = well fitted inhibition curve with a large enough effect; inconclusive = small, poorly fitted or top-dose-only effect; inactive = no such curve, though single readings can be large or run the other way.

SMILES	BAZ2B block	L3MBTL1 inh	HP1b binding inh	JMJD2A Tudor inh	G9a inh
CC1=C(C(=O)OC2CCCC2)C(c2ccccc2Cl)CC(=O)N1 (stereo unspecified)	i	nt	i	i	i
CCOC(=O)/C(=N/Nc1ccccc1OC)N1CCCc2ccccc21	i	i	i	i	2.5µM
COc1ccc(C(=O)Nc2ccc(S(=O)(=O)NC(C)=O)cc2)cc1[N+](=O)[O-]	i	i	i	i	50µM
O=C(Nc1nc(-c2ccccn2)cs1)c1ncc(Cl)c(Cl)c1Cl	i	i	i	i	nt
CNCCCC12CCC(c3ccccc31)c1ccccc12	i	i	i	i	71µM!
CCCCN(C)c1nnc(NC(=O)Nc2cccc(C(C)=O)c2)s1	i	nt	i	i	i
O=C(CN(C1CCCCC1)S(=O)(=O)c1ccccc1)N1CCCC1	i	i[11.4 µM]	i	i	i[12.7 µM]
Cc1cc2ccccn2c1C(=O)c1ccc([N+](=O)[O-])cc1[N+](=O)[O-]	25.1µM	nt	39.8µM	20µM	?
Cc1cc(NC(=O)C2CCCN(S(=O)(=O)c3cn(C)cn3)C2)ccc1Br (stereo unspecified)	i	nt	i	i	i[12.7 µM]
CCOc1ccc(/C(CCC(=O)O)=N/NC(=S)NC(C)C)cc1	i	i	i	i	22µM
Cc1cccc(NC(=S)N/N=C/c2cccn2Cc2ccc(F)cc2)c1	8.9µM	nt	i	i	?
Cc1cc(C)c(S(=O)(=O)Nc2ccc(-c3ccc(N4CCCCCC4)nn3)cc2)c(C)c1	i	nt	i	i	i
O=C(C1CC(c2ccccc2O)=NO1)N1CCCCC1 (stereo unspecified)	?	nt	i	89µM	?
O=C(O)c1cccc(N/N=C/c2ccc(F)c(F)c2)c1	i	i	i	i	7.9µM
Cc1ccccc1C(=O)/C(C#N)=N/Nc1c(C)n(C)n(-c2ccccc2)c1=O	50µM	i	i	50µM	i
CCOC(=O)N1CCN(C(=O)c2ccc3c(SCC(=O)O)c4c(nc3c2)CCCC4)CC1	i	i	i	i	39.8µM
CCCOC(=O)c1c(-c2ccc(C)cc2C)csc1NC(=O)C1C2CCC(O2)C1C(=O)O (stereo unspecified)	i	i	?	71µM	13µM
Cc1ccc(S(=O)(=O)NC(C(=O)Oc2cc3oc(=O)cc(C)c3cc2Cl)C(C)C)cc1 (stereo unspecified)	i	i	i	i	i
Cc1ccc(SCCCn2cncn2)cc1	?	nt	i	45µM	i[12.7 µM]
C=CCSC1=C(C#N)C(c2ccccc2Cl)CC(=O)N1 (stereo unspecified)	i	i	i	i	20µM
CC(=O)OCC(=O)[C@@]1(O)CCC2C3CCC4=CC(=O)C=CC4(C)C3C(O)C[C@]21C (stereo partly specified)	nt	nt	nt	nt	i[2.33 µM]
Cc1cc2c(cc1Cl)C(c1ccccc1C)CC(=O)O2 (stereo unspecified)	nt	nt	nt	nt	i
C=CCNCCCCOc1ccccc1-c1ccccc1	i	i	i	i	i
O=C(O)CCc1ccc(-c2ccc(F)cc2)n1Cc1ccco1	i	i	i	?	i[12.7 µM]
Cc1ccc(S[C@@H](CCN2CC[C@H](NC(=O)OCc3ccccc3)CCC2=O)c2ccccc2)cc1	i	i	i	25.1µM	nt
SMILES	BAZ2B block	L3MBTL1 inh	HP1b binding inh	JMJD2A Tudor inh	G9a inh
CCCc1cc(=O)[nH]c(SCC(=O)N2CCN(c3ccccc3)CC2)n1	i	nt	i	i	i
CC1=C(CC(=O)c2ccc(Cl)cc2)C(=O)c2ccccc2C1=O	32µM	?	i	32µM	?
COc1ccccc1NC(=O)C1=C(C)Nc2nc(SCc3ccccc3Cl)nn2C1c1ccncc1 (stereo unspecified)	i	nt	i	i	i
C=CCc1ccc(OCCCNCc2ccccc2)c(OC)c1	50µM	i	?	28µM	nt
COc1ccccc1NC(=O)c1ccccc1NS(=O)(=O)c1cccs1	i	i	i	i	50µM
O=C(CN1CCN(Cc2ccccc2)CC1)N/N=C/c1ccco1	i	i	i	i	i
CCc1ccc(-c2nc3cc(NC(=O)c4ccc(F)cc4)ccc3o2)cc1	i	nt	i	i	i
COC(=O)CCSc1nc(N2CCOCC2)c2c(c1C#N)CC(C)(C)OC2	i	nt	i	i	i[2.33 µM]
O=[N+]([O-])c1ccc(/C=N/N=C/c2ccc([N+](=O)[O-])o2)o1	i	?	i	i	?
CC(=O)/C(=N\Nc1ccc(C)cc1)Sc1nncn1C	i	i	i	?	8.9µM
COC(=O)c1ccc(-n2nnc(-c3nc(-c4ccc5c(c4)OCO5)no3)c2C)cc1	i	nt	i	?	i
Cc1ccc(S(=O)(=O)Nc2cc(C(C(=O)OC(C)C)C(=O)C(F)(F)F)c(O)c3ccccc23)c(C)c1 (stereo unspecified)	?	i	i	i	40µM
CCOC(=O)c1c(C)[nH]c(C)c1C(=O)COc1ncnc2ccccc12	nt	nt	i	16µM	?
c1ccc(Nc2ccccn2)nc1	?	nt	i	?	0.501µM
CCN(CC)c1ccc(-n2c(O)c(C=C3N=c4ccccc4=N3)sc2=S)cc1	i	i	i	i	?
O=C(Nc1noc2ccccc12)c1ccc(F)cc1	i	nt	i	i	i
O=[N+]([O-])c1ccc(O)c(C=NNc2ccc(S(=O)(=O)O)cc2)c1	nt	nt	i	79.4µM	nt
COc1ccc(N2CCN(c3ncnc4scc(-c5ccc(C)cc5)c34)CC2)cc1	11µM	nt	?	25µM	25µM
Cn1nc(C(=O)N2CCN(c3ccc(F)cc3)CC2)c2c1-c1ccccc1SC2	i	nt	i	?	i
COc1cccc(CNC(=O)CCc2c(C)nn(-c3ccc(N4CCOCC4)nn3)c2C)c1	i	nt	i	i	i
COC(=O)C/C(C)=N/Nc1ccc(S(=O)(=O)N2CCCC2)cc1[N+](=O)[O-]	?	i	i	i	45µM
O=C(Cn1ccnc1[N+](=O)[O-])NCCO	nt	nt	nt	nt	i[21.5 µM]
O=C(c1c(F)cccc1F)N(Cc1ccccn1)C1CC1	79µM	nt	i	i[11.4 µM]	?
CCOC(=O)c1sc2ccccc2c1S(=O)(=O)Nc1ccc(OC)c(Cl)c1	i	nt	i	i	?
CCc1ccc(CNC(=O)CCn2c(=O)c3cccn3c3ccc(F)cc32)cc1	i	nt	i	i	i
SMILES	BAZ2B block	L3MBTL1 inh	HP1b binding inh	JMJD2A Tudor inh	G9a inh
C=CCSc1nnc(-c2cc3c(-c4ccccc4)nn(C)c3s2)n1C	i	i	i	i	i
COc1cccc(C2C3=C(Nc4[nH]n(-c5ccccc5)c(=O)c42)c2ccccc2C3=O)c1 (stereo unspecified)	?	i	nt	nt	10µM
CCOc1cc(CNc2ccc(O)cc2)cc(Br)c1OCc1ccccc1	?	nt	?	39.8µM	?
Cc1cccc(Nc2nnc(SCC(=O)NC3CCCc4ccccc43)s2)c1 (stereo unspecified)	i	i	i	i	?
CCOC(=O)c1[nH]c2ccccc2c1NC(=O)c1ccccc1OC	79µM	nt	i	i	?
Cc1ccc(NC(=O)Cn2nc3c(cc2=O)CCCC3)cc1Cl	i	nt	i	i	i
COc1ccc(-n2nc(C(=O)NCCc3ccc(OC)c(OC)c3)c3c4ccccc4n(C)c3c2=O)cc1	nt	nt	i	i	i
